Screens from PubChem.
Compounds with a hit are over-represented: about 4.1% of the library has one in this group of screens.
hgDAF12 agonist: hgDAF-12 agonism, primary luciferase screen. activation, % at 6.8 µM. HEK293 GAL4-hgDAF12 UAS-luciferase reporter, agonist luminescence; normalized to butyrate control. 370,000 tested, 1.8% active;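 active means activation above a cutoff set at the mean of all screened compounds plus 3 SD, cut at about 10% in these data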;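 further: 0% = DMSO wells and 100% = sodium butyrate wells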
hcDAF12 agonist: activates DAF-12 receptor from parasite H. contortus; activation, % at 6.8 µM; HEK293 hcDAF-12 lit1-tk-luc reporter, luminescence; 0% DMSO, 100% Δ7-dafachronic acid; 370,000 tested, 1.4% active; AID 652067;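 active means activation above the mean of all tested compounds plus 3 SD, cut at about 5.5% in these data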;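 further: 100% = response to 3 µM Δ7-dafachronic acid high control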
DAX1 inh-1: DAX1 (NR0B1) inhibition, primary screen; HEK293T StAR-luciferase reporter, SF-1/DAX-1 repression relief; inhibition, % at 6.8 µM; 370,000 tested, 1.1% active;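 active means inhibition above the mean over all tested compounds plus 3 SD, cut at about 3.6% in these data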;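 further: 0% = DAX-1 cells with DMSO and 100% = cells lacking DAX-1 with DMSO; higher inhibition means more luminescence from relief of DAX-1 repression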
ssDAF12 agonist: activators of S. stercoralis DAF-12 nuclear receptor | HEK293 ssDAF-12/GRIP1 lit1-tk-luc reporter, luminescence; % of 3 µM dafachronic acid response | activation, % at 6.8 µM | 370,000 tested, 1% active | AID 652126;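 active means activation above the mean over all tested compounds plus 3 SD, cut at about 0.9% in these data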;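 further: 0% = DMSO-only wells and 100% = 3 µM delta7-dafachronic acid wells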
DAX1 inh-2: NR0B1 (DAX1) inhibition | AID 504766 | HEK293 Gal4-DAX1 luciferase reporter, luminescence | P51843 | inhibition, % at 6.75 µM | 340,000 tested, 0.99% active;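 active means inhibition above the mean over all tested compounds plus 3 SD, cut at about 4.2% in these data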;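 further: 0% = DAX1-transfected cells with DMSO and 100% = empty-vector control cells with DMSO; inhibition shows as a rise in luminescence from relieved DAX1 repression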
Target sequence (P51843 207-470 limits assumed): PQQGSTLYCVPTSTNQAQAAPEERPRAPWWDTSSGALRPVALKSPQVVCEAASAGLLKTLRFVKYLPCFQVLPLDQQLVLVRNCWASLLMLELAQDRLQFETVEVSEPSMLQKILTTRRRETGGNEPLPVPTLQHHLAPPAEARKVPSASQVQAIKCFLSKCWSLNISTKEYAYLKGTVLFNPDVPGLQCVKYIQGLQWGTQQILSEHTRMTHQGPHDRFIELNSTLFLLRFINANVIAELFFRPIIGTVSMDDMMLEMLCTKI
LXRb hcDAF ctr: counter-screen for hcDAF-12 agonists: agonists of human LXR-beta | shares compounds with hcDAF12 agonist | activation, % at 6.8 µM | HEK293 Gal4-LXR tk-luc reporter, luminescence, 24 h; normalized: DMSO 0%, positive control 100% | 3,400 tested, under 10 active;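 active means mean percent activation of the reporter above a cutoff set as the average over tested compounds plus their standard deviation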
hcDAF12 ag: hcDAF-12 agonism, confirmation assay; HEK293 hcDAF-12 lit1-tk-luc reporter, luminescence; % of Δ7-dafachronic acid response; activation, % at 6.8 µM; shares compounds with hcDAF12 agonist; 3,400 tested, 61% active;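 active means mean activation across triplicate tests above the threshold derived from the earlier primary screen, cut at about 5.5% in these data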;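 further: 0% = DMSO only wells and 100% = 3 µM Δ7-dafachronic acid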
hgDAF12 ag: hgDAF-12 agonism, confirmation assay; shares compounds with hgDAF12 agonist; HEK293 GAL4-hgDAF12 luciferase reporter, agonist mode; percent of butyrate response; activation, % at 6.8 µM; 3,300 tested, 80% active; AID 743050;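 active means mean activation over triplicate wells above the hit cutoff derived from the earlier primary screen, cut at about 11% in these data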;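 further: 0% = DMSO low control and 100% = 2 mM sodium butyrate high control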
LXRb DAF12 ctr: counter-screen for DAF-12 agonists: agonists of human LXR-beta. shares compounds with hgDAF12 agonist. HEK293 Gal4-LXR luciferase reporter, 24 h. activation, % at 6.8 µM. 3,300 tested, under 10 active. AID 743051;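 active means mean activation of the triplicate above a set limit carried over from the primary screen, none filed active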
* = called active by the depositor.

O=C(NCCc1c[nH]c2ccccc12)OCc1cn(Cc2c(F)cccc2F)nn1 was read as hgDAF12 agonist 1, hcDAF12 agonist -3, DAX1 inh-1 0 and ssDAF12 agonist -1.
C/C(=N\NC(=O)c1cc2ccccc2cc1O)c1cccs1 was read as hgDAF12 agonist 2, hcDAF12 agonist 5, DAX1 inh-1 1, ssDAF12 agonist 0 and DAX1 inh-2 1.
Screening CNC(=O)C[C@H]1CC[C@H]2[C@@H](COc3ccc(NC(=O)Nc4ccccc4)cc3C(=O)N2C)O1 returned hgDAF12 agonist -2, hcDAF12 agonist -1, DAX1 inh-1 1 and ssDAF12 agonist -2.
Fc1ccc(Nc2nc(-c3cccnc3)cs2)cc1 was read as hgDAF12 agonist 17*, hcDAF12 agonist 10*, DAX1 inh-1 1, ssDAF12 agonist 1.1*, DAX1 inh-2 8.0*, LXRb hcDAF ctr 1, hcDAF12 ag 10*, hgDAF12 ag 20* and LXRb DAF12 ctr 1.
C/C(=N\NC(=O)c1ccc(C)cc1)c1c(C)[nH]n(-c2ccccc2)c1=O was read as hgDAF12 agonist 5, hcDAF12 agonist 1, DAX1 inh-1 0, ssDAF12 agonist 0 and DAX1 inh-2 1.
C[C@H]1[C@H](NC(=O)c2ccc(Cl)c(C(F)(F)F)c2)CC[C@@]23CCCN2C(=O)CCC[C@@H]13 was read as hgDAF12 agonist -1, hcDAF12 agonist -1 and ssDAF12 agonist -2.
For C(=N\Nc1nncc2ccccc12)/c1ccccn1 the results were hgDAF12 agonist 8, hcDAF12 agonist 2, DAX1 inh-1 -1, ssDAF12 agonist 0 and DAX1 inh-2 -2.
Screening Nc1ccccc1C(=O)N/N=C1\C2CN3CCN(C2)CC1(c1ccccc1)C3 returned hgDAF12 agonist 14*, hcDAF12 agonist 12*, DAX1 inh-1 3, ssDAF12 agonist 0, DAX1 inh-2 5.0*, LXRb hcDAF ctr 0, hcDAF12 ag 0, hgDAF12 ag 2 and LXRb DAF12 ctr 0.
C#CCN1C(=O)[C@]2(OCCC=C[C@H]2C)c2ccccc21 was read as hgDAF12 agonist 1, hcDAF12 agonist 1, DAX1 inh-1 2 and ssDAF12 agonist -1.
O=C(NC1CCCCN(Cc2cccc(Cl)c2)C1=O)c1ccc(F)cc1 (stereo unspecified) was read as hgDAF12 agonist -2, hcDAF12 agonist 1, DAX1 inh-1 -1 and ssDAF12 agonist -2.
Nc1c(-c2ccccc2)cnn1-c1cccc(Cl)c1 was read as hgDAF12 agonist 15*, hcDAF12 agonist 7.1*, DAX1 inh-1 2, ssDAF12 agonist 0, DAX1 inh-2 4, LXRb hcDAF ctr 1, hcDAF12 ag 4, hgDAF12 ag 17* and LXRb DAF12 ctr 1.
Screening COc1ccc(NC(=O)n2ncc3c(C)cccc32)cc1 returned hgDAF12 agonist 14*, hcDAF12 agonist 12*, DAX1 inh-1 3, ssDAF12 agonist 0, DAX1 inh-2 4, LXRb hcDAF ctr 1, hcDAF12 ag 11*, hgDAF12 ag 21* and LXRb DAF12 ctr 1.
Screening Cc1ccc(-c2nc3ccccc3nc2NN)cc1 returned hgDAF12 agonist 18*, hcDAF12 agonist 12*, DAX1 inh-1 3, ssDAF12 agonist 2.2*, DAX1 inh-2 5.1*, LXRb hcDAF ctr 2, hcDAF12 ag 11*, hgDAF12 ag 20* and LXRb DAF12 ctr 1.
`O=C(COc1ccccc1)N1CCc2ccccc21` gave hgDAF12 agonist 14*, hcDAF12 agonist 8.5*, DAX1 inh-1 1, ssDAF12 agonist -1, DAX1 inh-2 1, LXRb hcDAF ctr 1, hcDAF12 ag 6.4*, hgDAF12 ag 12* and LXRb DAF12 ctr 1.
For O=C(Nc1ccc2[nH]c(=S)sc2c1)Nc1ccccc1F the results were hgDAF12 agonist 15*, hcDAF12 agonist 7.4*, DAX1 inh-1 2, ssDAF12 agonist 1.7*, DAX1 inh-2 1, LXRb hcDAF ctr 2, hcDAF12 ag 8.0*, hgDAF12 ag 20* and LXRb DAF12 ctr 1.
Screening CC(C)(C)c1ccc(/C=C/C(=O)Nc2nncs2)cc1 returned hgDAF12 agonist 21*, hcDAF12 agonist 7.4*, DAX1 inh-1 3, ssDAF12 agonist 0, DAX1 inh-2 3, LXRb hcDAF ctr 1, hcDAF12 ag 6.8*, hgDAF12 ag 12* and LXRb DAF12 ctr 1.
For Cc1csc(NC(=O)c2cc3c(s2)CCC3)n1 the results were hgDAF12 agonist 17*, hcDAF12 agonist 7.4*, DAX1 inh-1 3, ssDAF12 agonist 1, DAX1 inh-2 -1, LXRb hcDAF ctr 2, hcDAF12 ag 9.0*, hgDAF12 ag 18* and LXRb DAF12 ctr 1.
`CC(Oc1ccc(Cl)cc1Cl)C(=O)NNC(=O)c1cccnc1` (stereo unspecified) gave hgDAF12 agonist 0, hcDAF12 agonist -2, DAX1 inh-1 2, ssDAF12 agonist -1 and DAX1 inh-2 0.
`O=C1OC(c2ccccc2)=C/C1=C/N1CCOCC1` gave hgDAF12 agonist -1, hcDAF12 agonist -1, DAX1 inh-1 0, ssDAF12 agonist 0 and DAX1 inh-2 0.
`Cc1ccc(Nc2ncnc3c2oc2ccccc23)cc1` gave hgDAF12 agonist 15*, hcDAF12 agonist 11*, DAX1 inh-1 2, ssDAF12 agonist 1.3*, DAX1 inh-2 4.3*, LXRb hcDAF ctr 2, hcDAF12 ag 8.1*, hgDAF12 ag 18* and LXRb DAF12 ctr 1.
For CCN1CCN(c2nc3c(C)cccn3c(=O)c2/C=C(\C#N)S(=O)(=O)c2ccccc2)CC1 the results were hgDAF12 agonist 3, hcDAF12 agonist 0, DAX1 inh-1 0, ssDAF12 agonist -1 and DAX1 inh-2 0.
`COc1ccc(C2CC(=O)C(c3ccccc3C)=CN2Cc2ccccc2)cc1` (stereo unspecified) gave hgDAF12 agonist -3, hcDAF12 agonist -3, DAX1 inh-1 1 and ssDAF12 agonist -1.
O=C(O)c1cccc(-c2nnn(Cc3ccccc3Cl)n2)c1 was read as hgDAF12 agonist 13*, hcDAF12 agonist 6.7*, DAX1 inh-1 4.4*, ssDAF12 agonist 2.0*, DAX1 inh-2 -4, LXRb hcDAF ctr 1, hcDAF12 ag 8.5*, hgDAF12 ag 22* and LXRb DAF12 ctr 1.
